# Compound activity (PubChem)
# Vaccinia mCherry: vaccinia inhibition (mCherry reporter); Vaccinia virus mCherry reporter infection, fluorescence; Potency, µM (titrated, usually from 36.5 µM), for inactives: top-dose activity change, negative = inhibition, actives largely listed as inhibitors; 310,000 compounds, 0.63% hits; calls by dose curve; tested in A549 cells; note: potency is the fitted concentration of half-maximal effect; nearly all actives have a fitted effect of over 35% in size
# Marburg entry inh: Marburg virus entry inhibition | Marburg virus pseudotyped entry inhibition, cell reporter | Potency, µM (series often up to 37.8 µM), inactives show at the top dose activity change, negative = inhibition, actives largely listed as inhibitors | 300,000 compounds, 1.8% hits; calls by dose curve; tested in HEK293 cells; note: potency is the fitted concentration of half-maximal effect
# FMDV inh: blocks foot and mouth disease virus. FMDV antiviral cell-based qHTS. Potency, µM (highest dose often 57.9 µM), for inactives: top-dose activity change, negative = inhibition, hits mostly inhibitors. 410,000 compounds, 1.2% hits; calls by dose curve; tested in HEK293T cells; note: read-out not given here; potency is the fitted concentration of half-maximal effect; nearly all actives have a fitted effect of over 45% in size
# LASV entry inh: Lassa virus entry inhibition. Lassa virus pseudotype entry inhibition, cell reporter. Potency, µM (series often up to 37.9 µM), for inactives: at the top dose activity change, negative = inhibition, usual class: inhibitors. 300,000 compounds, 1.2% hits. AID 540256; calls by dose curve; tested in HEK293 cells; note: potency is the fitted concentration of half-maximal effect; nearly all actives have a fitted effect of over 50% in size
# Vaccinia Venus: inhibitors of vaccinia virus (Venus reporter); 330,000 compounds, 0.46% hits; Potency, µM (series often up to 36.5 µM), for inactives: top-dose activity change, negative = inhibition, hits mostly inhibitors; Vaccinia virus Venus reporter expression, fluorescence; calls by dose curve; tested in A549 cells; note: potency is the fitted concentration of half-maximal effect; nearly all actives have a fitted effect of over 30% in size
# HCMV inh: blocks human cytomegalovirus replication | HFF cells, HCMV-luciferase reporter, 72 h; hits give low values | activity change, negative = inhibition, % at 57.5 µM | 410,000 compounds, 4.5% hits; in the data active = activity change below about -60%; inconclusive = no clear call, values can overlap the other calls; inactive = above about -39%
#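 Inhibition of viral replication was scored as loss of reporter luminescence in HFFs infected with HCMV-luciferase (MOI 1 PFU/cell) for 72 h; compounds tested at 2 doses, normalized to buffer and Salinomycin controls.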
# Numbers without * were called inactive; i = inactive; ? = inconclusive; . = no result shown; [ ] = remark or other dose. This is a sample that favours compounds with a hit; in the whole collection about 6.5% have one here. % is set by controls: 0 for no effect and ±100 for the full control effect.
SMILES,Vaccinia mCherry,Marburg entry inh,FMDV inh,LASV entry inh,Vaccinia Venus,HCMV inh
COC(=O)c1nc(NC(=O)c2cc(OC)c(OC)c(OC)c2)n[nH]1,-6%,4%[46.1 µM],-28%,15%[46.1 µM],13%,18
CCCCOc1ccc(C(=O)Nc2ccncc2)cc1,.,?,?,?,?,-76*
O=c1[nH]c2ccccc2n1C1CCN(C(c2cccc3ccccc23)c2nnnn2-c2ccc3c(c2)OCCO3)CC1 (centres undefined),0%,.,?,.,-12%,-76*
C=CC[n+]1c(-c2ccc(OC)cc2)csc1NNC(=O)Nc1ccccc1,-25%,-50%,.,?,-23%,?
Cc1ccc(NC(=O)c2ccc(OC(F)(F)F)cc2)cc1S(=O)(=O)N(C)C,?,?,32µM*,?,?,-99*
CC(C)c1ccc(OCCCN2CCC(C(O)(c3ccccc3)c3ccccc3)CC2)cc1,.,.,.,.,.,-99*
O=C(/C=C/c1cn(CC(O)CN2CCCCC2)c2ccccc12)c1ccccc1 (centres undefined),-7%,?,-6%,?,-15%,-85*
CC(C)(C)c1ccc(C(=O)N2CCCN(C(=O)c3ccc(C(C)(C)C)cc3)CC2)cc1,-10%,7%,?,1%,-6%,-5
COCCCn1c(=N)c(C(=O)NCc2ccco2)cc2c(=O)n3ccccc3nc21,7%,2.5µM*,-15%,6%[46.1 µM],4%,-13
COc1ccc(C(=O)Cn2c(C(C)=O)nc3ccccc32)cc1,i,?,5%,?,-21%,-64*
Cc1ccc(NC(=O)c2cc(S(=O)(=O)N3CCCCCC3)ccc2F)cc1F,-12%,.,0%,7%[46.1 µM],-6%,-23
O=S(=O)(O)Sc1ccccc1,-17%,.,-12%,.,-8%,-87*
C(/C=C/c1ccccc1)=N/N1CCN(c2ccccc2)CC1,.,?,51%,-17%,.,-101*
COc1ccc(N(CC2CO2)S(=O)(=O)c2ccc(C)cc2)cc1 (centres undefined),i,-9%[46.1 µM],22%,?,-7%,-29
COCCN1C(=O)NC(c2cccc(F)c2)C(C(C)=O)=C1C (centres undefined),.,-6%[14.2 µM],.,.,.,.
COc1ccc(/C=C/C(=O)Nc2ccc(-c3nnc4n3CCCCC4)cc2)c(OC)c1,13%,8%,-29%,-2%,-27%,-74*
O=[N+]([O-])c1ccc(Cl)c(S(=O)(=O)Nc2ccc(-c3ccc(N4CCCC4)nn3)cc2)c1,i,9%,37%,7%,-30%,-64*
O=c1c2ccccc2[nH]c(=S)n1CCC1=CCCCC1,-6%,?,31%,-1%[46.1 µM],-18%,-35
Cc1nn(-c2ccccc2)c(C)c1NC(=O)COc1cc(F)ccc1[N+](=O)[O-],.,.,25µM*,.,.,?
Cc1ccc(N2CC(C(=O)NC(C)CCc3ccccc3)CC2=O)cc1 (centres undefined),-3%,0%[46.1 µM],0%,-2%[46.1 µM],-12%,-11
O=C(Nc1ccccc1)Nc1cc(OCC(F)(F)F)cc(OCC(F)(F)F)c1,?,?,-20%,?,?,-100*
COc1ccc(OC)c(-c2nnc3n2N=C(c2ccc(OC(F)F)c(OCC4CC4)c2)CS3)c1,.,.,?,.,.,-5
O=C(NCc1ccccc1Cl)[C@@H]1[C@@H](CO)[C@@H]2Cn3c(cccc3=O)[C@@H]2N1C(=O)C1CCC1,.,.,.,.,.,3
CNC(=O)NC1CCCC(C2=NC(C)=NCC2)C1 (centres undefined),.,5%,.,.,.,.
O=C(Nc1ccc2oc(-c3cccc(Cl)c3Cl)nc2c1)c1cccc(Br)c1,?,.,-5%,-8%[46.1 µM],?,-74*
SMILES,Vaccinia mCherry,Marburg entry inh,FMDV inh,LASV entry inh,Vaccinia Venus,HCMV inh
COC(=O)CC=C[C@@H](C)[C@@H](C=NO[C@H](C)c1cn([C@H](CO)Cc2ccccc2)nn1)NS(=O)(=O)c1ccc(C)cc1,.,22%[14.2 µM],.,?,.,.
CCCOC(=O)c1ccc(NC(=O)c2ccccc2OC)cc1,i,-6%[46.1 µM],10%,-32%,8%,-26
COc1ccc2c(c1)[C@H](C=Cc1ccccc1)[C@@H]([C@H](O)CO)O2,.,17%[14.2 µM],.,.,.,.
CCSc1nc2ccccc2n1C(=O)/C=C\c1ccc(OC)c(OC)c1,13µM*,13µM*,13µM*,?,?,-98*
CN1CCC(C2(O)c3ccccc3CCc3ccccc32)CC1,-3%,18µM*,6%,-2%,-8%,?
CC(C)(C)C(=O)N1CCc2cc(-c3csc(N)n3)ccc21,?,?,-48%,2µM*,-28%,?
Cn1ccc2c(/C=C/c3ccc(F)cc3)cc3c(c21)C1CCC3C1 (centres undefined),i,.,-11%,.,1%,-67*
CCOc1ccc(NC(=O)CN(C)C(=O)CCc2ccccc2Cl)cc1OCC,-17%,-2%,?,13%,?,-80*
CCNc1nc(SCC(=O)Nc2ccc(Cl)c(Cl)c2)nc(N2CCOCC2)n1,-5%,?,?,-30%[46.1 µM],-14%,3
Cc1cccc(OCc2n(CC(=O)OC3CC(C)CCC3C(C)C)c3ccccc3[n+]2C)c1 (centres undefined),?,2.5µM*,?,?,-30%,.
Cc1cncc(N2CCN(c3ccccn3)CC2)n1,15%,.,6%,.,5%,-23
O=C(CSC1=NCCS1)Nc1nc2ccccc2s1,?,-14%,1%,8%,?,-68*
COc1ccccc1Nc1c2c(nc3ccc(NC(=O)/C=C/c4cccc(OC)c4OC)cc13)CCCC2,?,?,-27%,-20%[46.1 µM],?,-99*
c1cncc(CNc2ncnc3sccc23)c1,0%,-10%[46.1 µM],?,-13%[46.1 µM],-3%,-13
COCCNC(=O)COc1coc(CN2CCN(Cc3ccccc3)CC2)cc1=O,i,14%[46.1 µM],-15%,19%[46.1 µM],-4%,20
CN(C)N=Nc1ccc(/C=C2\C=Cc3ccccc32)cc1,-16%,.,.,.,-15%,.
Cc1oc(-c2nc3ccccc3n2C)cc1C(=O)c1ccccc1,-3%,11µM*,-62%,2.8µM*,-4%,16
Oc1ccc(N=Nc2ccccc2C(F)(F)F)c2cccnc12,?,.,-7%,.,?,-97*
Cc1ccc(C(=O)Nc2nc(-c3ccccn3)cs2)s1,.,.,-13%,.,.,-100*
CS(=O)(=O)c1ccc(Cl)c(NC(=O)CCl)c1,?,?,25µM*,18µM*,?,-2
O=C(/C=C/c1cn(CC(O)CN2CCCCCC2)c2ccccc12)c1ccccc1 (centres undefined),-9%,?,-3%,-26%[46.1 µM],-12%,-39
CCOC(=O)c1c(N)c2cc([N+](=O)[O-])ccc2n1C,.,.,5%,.,.,-16
CCc1cccc(CC)c1NC(=O)c1c(C)oc2ccc(O)c(CN3CCCC3)c12,-7%,?,-14%,-22%[46.1 µM],1%,-4
